# An excerpt weighted towards active compounds, which were near 27% of everything screened.
# Cav32 inh: inhibitors of human Cav3.2 T-type calcium channel. O95180. Cav3.2-expressing cells, Fluo-4 calcium fluorescence FDSS; stronger effect = lower value. B-score at 10 µM. 100,000 tested, 4% active. AID 449739;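 active means single-dose well whose peak fluorescence ratio is a statistical outlier from its plate by either plate-standardised score or position-corrected B-score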
# CYP2C19 activ: increases human CYP2C19 enzyme activity | P33261 | recombinant CYP2C19, luciferin-H EGE luminescence; stronger effect = higher value; 0 = fully inhibited enzyme, 1 = untreated enzyme | activation factor at 5 µM | 96,000 tested, under 10 active;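 active means activation factor of at least 2 at 5 µM in the primary screen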;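 further: 0 = wells with 2.5 mM tranylcypromine and 1 = vehicle-only wells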
# CYP2C19 inh: human CYP2C19 inhibition; P33261; CYP2C19 Supersomes, luciferin-H EGE luminescence, 30 min; inhibition, % at 5 µM; 96,000 tested, 21% active;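 active means CYP2C19 inhibition above a set limit at 5 µM in the primary screen, cut at about 50% in these data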;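 further: plate controls were negative control wells for no effect and 2.5 mM tranylcypromine positive control for full effect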
# CYP2C9 activ: activators of human CYP2C9; P11712; activation factor at 5 µM; recombinant CYP2C9, luciferin-H conversion, luminescence; stronger effect = higher value; factor 1 = untreated enzyme, 0 = blocked; 96,000 tested, 1.4% active; AID 1024;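 active means activation factor of 2 or more for CYP2C9 at a 5 µM dose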;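 further: 0 = sulfaphenazole-blocked wells and 1 = vehicle-only wells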
# CYP2C9 inh: inhibitors of human CYP2C9 | 96,000 tested, 20% active | inhibition, % at 5 µM | CYP2C9 Supersomes, luciferin-H conversion, luminescence | AID 777;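 active means blocking of liver enzyme CYP2C9 beyond about 50% at 5 µM, limit read from the data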
# Active calls of the source: *; / = not tested or not shown.
SMILES,Cav32 inh,CYP2C19 activ,CYP2C19 inh,CYP2C9 activ,CYP2C9 inh
CCOc1ccc(N2C(=O)CS/C2=N/NC(=O)COc2ccc3ccccc3c2)cc1,-3.5*,0.9,14,0.7,28
Cc1nn(C)c(C)c1Sc1ccc(Br)cc1,-1.1,0.4,64*,0.8,25
Cc1nc(C(=O)Nc2ccc(Cl)cc2)nn1-c1ccc([N+](=O)[O-])cc1,0.23,1.1,-8,0.9,13
Cc1nc2sccn2c1P(c1c(C)nc2sccn12)c1c(C)nc2sccn12,1.1,0.3,72*,0.4,63*
COc1ccc(CNC(=O)c2ccc(N3CCC4(CC3)CC(c3ccc(Cl)cc3)=NO4)c([N+](=O)[O-])c2)cc1,-0.58,/,/,/,/
COC(=O)CSc1nc(C(C)C)nc2ccccc12,-0.3,0.2,80*,0.6,43
CCOc1ccc(/C(O)=C2/C(=O)C(=O)N(c3nc(C)c(C)s3)C2c2ccco2)cc1 (stereo unspecified),-5.7*,0.5,46,0.2,81*
Cc1cc(Cl)c(S(=O)(=O)NC(C(=O)O)C(C)C)cc1OCC(=O)NC1CCCCC1 (stereo unspecified),0.65,1,3,0.7,27
O=C(CCn1cccc1)NCCc1ccc(Cl)cc1,-0.36,0.4,59*,0.8,24
CC[N+](C)(CC)CCOC(=O)C(O)(c1ccccc1)C1CCCCC1 (stereo unspecified),-0.071,/,/,/,/
CN(c1cccc(NC(=O)CN(c2ccc(C34CC5CC(CC(C5)C3)C4)cc2)S(C)(=O)=O)c1)S(C)(=O)=O,-2.4,0.8,17,0.5,54*
Nc1sccc1C(=O)c1ccccc1,0.27,1.1,-11,0.9,10
Cc1ccc(CN2C(=O)CCC2C(=O)NCCN(CC(C)C)CC(C)C)cc1 (stereo unspecified),0.15,0.9,8,0.7,27
COc1cc(C)c(N)cc1C(C)C,0.42,0.1,88*,0.4,57*
Cc1ccc(/C=N/n2c(C)n[nH]c2=S)o1,0.41,0.9,8,1.1,-15
CCOC(=O)CSc1n[nH]c(NC(=O)c2ccc(F)cc2)n1,0.053,0.5,53*,0.8,21
CC1CCC(C(C)C)C2=C1C(C#N)(C#N)C(C#N)(C#N)C(c1ccccc1)N2 (stereo unspecified),1.9,0.5,48,0.3,70*
CC(C)=C1C2CC2C2C(C(=O)O)C12 (stereo unspecified),-0.85,1,0,0.9,7
O=C(Cn1c(=O)oc2cc(S(=O)(=O)N3CCCC3)ccc21)N1CCc2ccccc2C1,-5.7*,1,3,0.4,64*
O=C(COc1ccc(Br)cc1CO)Nc1ccccc1F,-0.66,0,95*,0.3,67*
CCc1ccc(NC(=O)CSC2=C(C#N)C(c3ccco3)C3=C(CCCC3=O)N2)cc1 (stereo unspecified),-3.3,0.7,33,0.8,19
COCCNC(=O)c1ccccc1NC(=O)COc1ccccc1,-1.6,1,-1,0.5,46
COc1ccc(OC)c(S(=O)(=O)NCc2cccnc2)c1,-0.55,0.9,13,1.3,-30
Oc1ccccc1-c1nnc(COc2ccc(Cl)cc2Cl)o1,-5.9*,1,-3,1,-1
CCOCCCNC(=O)C(c1ccc(Cl)cc1)N1CCN(C(=O)c2ccco2)CC1 (stereo unspecified),0.25,0.9,7,1.1,-10
SMILES,Cav32 inh,CYP2C19 activ,CYP2C19 inh,CYP2C9 activ,CYP2C9 inh
COc1ccc(-n2nnnc2SCC(=O)c2ccc(O)c(O)c2)cc1,0.77,0.8,19,0.8,17
CCC1(COC(NC(=O)c2cccnc2)(C(F)(F)F)C(F)(F)F)COC1,0.056,0.9,10,0.9,10
Cc1noc(N)c1C(=O)Nc1ccc(C(C)(C)C)cc1,0.32,0.8,18,0.9,10
CCC(NC(=O)NCc1ccc2c(c1)OCO2)(C(F)(F)F)C(F)(F)F,0.48,0.1,86*,0.5,52*
O=C(Nc1cccc(Cl)c1)c1ccc(NCCCN2CCOCC2)c([N+](=O)[O-])c1,1.6,0.7,30,0.8,25
O=C(NCc1ccccc1)c1ccc(C(=O)N(C2CCCCC2)C2CCCCC2)cc1,-5.9*,0.9,9,0.8,17
Clc1ccccc1/C=N/c1cc(-c2ccccc2)nn1-c1ccccc1,-1.2,1.1,-8,1,-4
CO/N=C/NC(=O)NOCc1ccc(Cl)cc1Cl,-0.081,0.5,52*,0.9,14
C=C1N(c2ccc(Cl)cc2)C(=O)OC1(C)C,0.64,0.4,58*,0.7,27
CCCOc1ccc(Cn2c(=O)oc3ccc(C)cc32)cc1OC,-1.7,/,/,/,/
Cc1occc1-c1nnc(SCC(=O)N2CCOCC2)o1,0.23,1,0,1.1,-8
